# Measured values taken from the supplement of paper PMC6555819.
# Experiments:
# Assay in all cases: PBM binding z-score (relative to random genomic background probes); higher = stronger binding; sequences stand for … in GC…GCGATTGACAGCGTAGAATGAAGG
# [1] = tested on: FXR:RXRa (NR concentration 270 nM, RXRa partner concentration 90 nM)
# Summary of the method: (§1)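 On custom Agilent 4×180K arrays, double-stranded probes with 34-nt variable regions carried direct-repeat seeds, single-nucleotide variants, half-site ablations or random human genomic background. Ligand-free nuclear receptor dimers were applied for 1 h, and binding was read with antibodies against each partner (one per run). Binding z-scores come from regression-normalized fluorescence, with the random background probes as reference.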
# [2] = tested on: LXRa:RXRa (NR concentration 270 nM, RXRa partner concentration 90 nM)
# Summary of the method: as §1
# [3] = tested on: LXRa homodimer (NR concentration 270 nM)
# Summary of the method: as §1
# [4] = tested on: LXRb:RXRa (NR concentration 270 nM, RXRa partner concentration 90 nM)
# Summary of the method: as §1
# [5] = tested on: LXRb homodimer (NR concentration 270 nM)
# Summary of the method: as §1
# [6] = tested on: PPARa:RXRa (NR concentration 270 nM, RXRa partner concentration 90 nM)
# Summary of the method: as §1
# [7] = tested on: PPARg:RXRa (NR concentration 180 nM, RXRa partner concentration 90 nM)
# Summary of the method: as §1
# [8] = tested on: PPARg:RXRa 270nM:90nM, anti-RXR (NR concentration 270 nM, RXRa partner concentration 90 nM)
# Summary of the method: as §1
# [9] = tested on: PPARg:RXRa 30nM:10nM, anti-RXR (NR concentration 30 nM, RXRa partner concentration 10 nM)
# Summary of the method: as §1
# [10] = tested on: PPARg:RXRa 90nM:30nM, anti-RXR (NR concentration 90 nM, RXRa partner concentration 30 nM)
# Summary of the method: as §1
Sequence,PBM binding z-score [1],PBM binding z-score [2],PBM binding z-score [3],PBM binding z-score [4],PBM binding z-score [5],PBM binding z-score [6],PBM binding z-score [7],PBM binding z-score [8],PBM binding z-score [9],PBM binding z-score [10]
TCTAGTTGGTCACGGAGATCACACACGACGGGTA,0.323,0.174,0.394,0.575,0.153,0.929,1.16,2.06,2.93,2.31
TTTCGGAGGACACGAAGGTCAGAGCTTTCCAGAG,1.83,1.7,0.81,1.61,-0.442,2.12,0.582,1.32,0.325,0.593
AGGACGAGGGCACGCTGAGTTGATAGCAGAGTAG,0.954,0.423,-0.584,0.138,-1.02,1.45,1.2,0.43,-0.0581,0.384
ATATGTAGGTTATCGGGTCAATCAGTTTGCGCAT,3.33,3.31,1.36,2.99,1.1,4.99,7.6,6.41,3.84,5.93
GCTAGTTGGTCAGTAAAAGGTAACACACCGGTCG,0.0852,0.248,0.0445,0.107,-0.224,0.694,0.783,0.945,0.0648,0.29
TCTAGCAGGCCAGAGGGGCACTCAAGAGGTACGG,-0.239,-0.393,-0.689,-0.334,-0.644,0.22,0.662,1.41,1.64,1.51
CTACCAAGGTGAACAAGATCGTTGATTACTATTC,0.605,0.479,-0.171,0.709,-0.457,1.31,0.756,0.973,0.161,0.606
GATACAGGGGCAGCTAGAGGCCAGAGTATGGAAA,0.0694,0.017,-0.177,0.453,-0.405,0.26,0.483,0.296,-0.0735,-0.078
CGAAATAGGTCAAGGACAGTGAATCTCCGCACGC,5.6,4.09,0.715,3,0.676,5.27,7.22,6.58,4.2,6.39
CCTAGCAGGACAGGGTCACTCAAGCATTTCGCTT,2.28,1.99,-0.28,2.4,-0.799,3.41,0.993,1.68,-0.413,0.404
TCTTGTAGATCTATAGAGGTTAAGAAAGTGCGCT,0.449,3.17,0.171,1.78,-0.194,1.81,0.274,1.62,2.58,2.23
ACAGACAGGTGAGTGAAGGTAGCTCAGCTGGACG,-0.0191,-0.179,-0.74,-0.796,-0.607,-0.372,0.284,0.0552,-0.201,-0.0871
CCTACTAGGTCAATGGTCAGCTAAAGCAGCTCGC,3.38,2.41,0.529,1.87,0.47,4.62,8.83,7.23,6.92,7.71
CGAACTAGGTCATTCACAGGACAGTGAATAGTAA,4.72,3.19,0.593,2.48,0.493,4.67,7.34,6.26,3.72,5.9
ACTATTAGTTGACATAGGGCAACCGATACGACGC,0.176,0.333,0.152,0.7,0.719,0.537,1.45,0.934,0.646,1
GCGACTGGGGCAAAGCAGGTTAGCATAAGGTTGG,0.494,-0.573,-0.598,-0.43,-1.24,0.977,1.14,0.948,-0.509,0.412
GCGACTGGGGCATCAGCAGGTTACCGTAACTTAA,-0.346,-0.107,-0.365,0.443,-0.973,1.18,0.623,0.961,-0.441,-0.00586
ACCGAAAGGTCGAAGGTGAGTATACCCACCCGAA,4.73,3.55,-0.00494,2.87,0.185,4.8,4.39,4.89,1.89,3.85
CCGACTGGGCCAAGGTCATTGATCAGTCAAAGCA,2.94,2.76,0.884,2.65,-1.02,3.83,2.29,3,0.61,2.11
GCTCGGTGGACAAGGTCAGAGCTTTGTCCGTAGA,1.11,1.03,-0.446,0.887,-1.16,2.09,0.0962,1.14,-0.712,0.499
GCTATTAGCTGAAAGGGCAACCGAATGATTCTCG,0.0536,0.222,-0.091,0.372,-0.619,1.19,1.15,2.72,0.859,2.07
ACTCTGAGGACAAAGGTCAGAGCTACGCCAGTGA,4.52,4.08,1.44,3.34,0.531,4.76,7.44,7,5.4,6.74
CCTGCTAGGTCATTGTCAGCTAATCTACAGTATG,3.88,2.99,0.878,1.84,0.257,2.94,1.29,2.14,0.169,1.22
CGAACTAGGTCAGAACAGCACAGTGAAGGATGAT,0.904,0.613,-0.229,0.425,-0.2,3.25,5.34,4.59,1.73,3.54
